Data on 98 molecules can be found in PubChem BioAssay AID1851 (National Center for Advancing Translational Sciences (NCATS), 2009).

Among all 16,000 compounds or so, about 5,100 (32%) were called active. Roughly 25% stayed inconclusive and do not appear here. The list shows a part of the results. A number with no mark means an inactive call. Calls follow the shape of the dose curve; as a rule, active = well fitted curve in the direction sought with a large enough effect; inconclusive = small, poorly fitted or top-dose-only effect, or effect the other way; inactive = no such curve, though single readings can be large or run the other way.
% is scaled to controls: 0 for no effect and ±100 for the full control effect.

The target of the assay is Cytochrome P450 3A4 (Homo sapiens) (UniProt P08684). Kind of assay: Cytochrome panel assay with activity outcomes. Particulars: recombinant CYP, pro-luciferin dealkylation, luminescence, p450-cyp3a4; series mostly up to 57.1 µM.
Cytochrome P450 3A4 (Homo sapiens), sequence (P08684 whole entry, looked up): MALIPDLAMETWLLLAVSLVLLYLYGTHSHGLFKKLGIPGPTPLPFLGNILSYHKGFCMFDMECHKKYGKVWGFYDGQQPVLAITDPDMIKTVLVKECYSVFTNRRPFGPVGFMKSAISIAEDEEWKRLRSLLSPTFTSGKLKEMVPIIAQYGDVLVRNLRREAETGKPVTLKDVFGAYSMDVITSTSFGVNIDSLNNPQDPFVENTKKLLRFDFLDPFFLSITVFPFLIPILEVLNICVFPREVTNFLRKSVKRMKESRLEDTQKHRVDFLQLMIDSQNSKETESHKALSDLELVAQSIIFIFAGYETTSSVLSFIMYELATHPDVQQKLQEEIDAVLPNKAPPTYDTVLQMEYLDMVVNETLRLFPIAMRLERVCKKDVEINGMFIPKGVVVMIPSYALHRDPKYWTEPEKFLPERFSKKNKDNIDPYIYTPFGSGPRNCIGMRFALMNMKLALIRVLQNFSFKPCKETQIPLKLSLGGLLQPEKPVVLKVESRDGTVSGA
Take `COc1cc(C(=O)NC(=S)Nc2ccc3oc(=O)ccc3c2)cc(OC)c1OC`: the AC50 – broadly, the concentration giving half of the maximal activity seen – is 4.47 µM (active).
`CCCS(=O)(=O)N1CCCC(C(=O)NCCCOCC)C1` (stereo not drawn): the AC50 entry is “inactive”.
As for `CCCCOc1ccc(CNn2c(C)nc3ccccc3c2=O)cc1`, the AC50 is 1.58 µM (active).
In the case of `CCn1ccc(C(=O)NC2C(=O)N3C(C(=O)O)=C(C)CSC23)n1` (stereo not drawn), the AC50 result was “inactive”.
Regarding `Cc1ccc(/C=C/C(=O)N2CC(C)CC(C)C2)o1` (stereo not drawn), the AC50 result is “inactive”.
Same read-out and setting: under `COC(=O)C1=C(C)OC(N)=C(C#N)C1C1CCCCC1` (stereo not drawn) stands 7.08 µM (active).
Turning to `COc1c(/C=N/Nc2ccc([N+](=O)[O-])cc2[N+](=O)[O-])c(C)nn1-c1ccccc1`, the AC50 result is “inactive”.
For the molecule `Cc1cc(C)nc(SCC(=O)Nc2ccccc2[N+](=O)[O-])n1`, the AC50 result was “inactive”.
On to `C#CCCCO/N=C1/C[C@@H](O)[C@@H](O)[C@@H]2[C@@H]3C(=O)N(Cc4ccccc4)C(=O)[C@H]3CC[C@@H]12`, for which the activity, negative = inhibition was -23.2% [at 11.4 µM].
Regarding `O=C1C(SCCO)=C(SCCO)C(=O)c2ccccc21`, the concentration at half-maximal activity (AC50) is 25.1 µM (active).
`O=C(CSc1nnc(-c2ccccc2)n1-c1ccccc1)c1cccs1`: the half-maximal activity concentration (AC50) is 7.08 µM (active).
Turning to `CC(=O)O[C@@H](C)C[N+](C)(C)C`, the AC50 result was “inactive”.
On to `COc1cccc(NS(=O)(=O)c2ccc3[nH]cc(C(=O)NCCN4CCOCC4)c(=O)c3c2)c1`, for which the AC50 was 2.82 µM (active).
In the case of `O=C(O)c1cc2cc(OCc3ccccc3)ccc2[nH]1`, the AC50 entry is “inactive”.
As for `CC1(CCC#N)N=C(SCCC#N)N(c2ccccc2)C1=O` (stereo not drawn), the AC50 entry is “inactive”.
Consider `CCc1n[nH]c(=S)n1/N=C/c1ccc2c(c1)OCO2`, for which the AC50 was 14.1 µM (active).
As to `COc1cccc(=O)c2c(C)n(-c3cc(C)cc(C)c3)c(C)c12`, the AC50 is 4.47 µM (active).
Still for that read-out and setting: under `CS(=O)(=O)N1CCC2(CC1)CN(c1ccc(-c3ccccc3)cc1)C2` stands “inactive”; under `COc1ccc(NC2=NC(=S)N(c3ccc(C)cc3)C23CCCCC3)cc1`, “inactive”; under `COc1c(O)cc2c(c1O)[C@@H]1O[C@@H](CO)[C@@H](O)[C@@H](O)[C@@H]1OC2=O`, “inactive”.
Turning to `CC(C)NC[C@@H](O)COc1ccc(COCCOC(C)C)cc1`, the AC50 entry is “inactive”.
As for `CCCCCC(=O)N1CC2(CC(c3cccc(NC(=O)c4ccccc4)c3)=NO2)C[C@@H]1C(N)=O` (stereo partly drawn), the AC50 was 15.8 µM (active).
On the same count and under the same terms, under `COc1ccc(-c2cc(C(=O)O)c3c(C)nn(-c4ccccn4)c3n2)cc1` stands “inactive”.
Regarding `Cc1cccc(C)c1NC(=O)CSc1nc(C)c(CC(=O)c2ccc(Br)cc2)c(C)c1C#N`, the AC50 was 5.01 µM (active).
As to `CC(C)(N=NC(C)(C)C(=N)N)C(=N)N`, the activity, negative = inhibition was -6.94% [at 11.4 µM].
In the case of `Cc1ccc(-c2ccc(CCC(=O)O)n2CC2CCCO2)cc1` (stereo not drawn), the activity, negative = inhibition is 18.1% [at 2.29 µM].
Regarding `CCCCCCCCC(=O)N/N=C/c1cccc(Br)c1`, the activity, negative = inhibition was -6.69% [at 11.4 µM].
As for `Cc1cc(C)c2[nH]c(=O)c(CN(Cc3ccco3)C(=O)c3cccs3)cc2c1`, the AC50 is 2.82 µM (active).
In the case of `O=c1cnc2cnc(N3CCNCC3)nc2n1Cc1ccc(F)cc1`, the AC50 is 7.94 µM (active).
On to `CCOC(=O)CCN1C(=O)[C@H]2[C@H]3[C@H](O)[C@H](O)C/C(=N/OCC(C)C)[C@H]3CC[C@@H]2C1=O`, for which the activity, negative = inhibition is -22.9% [at 11.4 µM].
As to `COc1cc(-c2ccc(=O)[nH]n2)ccc1OC(F)F`, the AC50 entry is “inactive”.
On the same count and under the same terms, under `C/C(CCC(=O)OC[C@@H]1O[C@H](C#Cc2ccccc2)C=C[C@@H]1Oc1ccc(C)cc1)=N/O[C@@H](C)CN1CCCc2nc(C)c(C)cc21` stands 3.98 µM (active); under `COc1ccc2oc(=O)c(NC(=O)C3CCCCC3)cc2c1`, “inactive”; under `COc1ccc(C(=O)NC(C)c2cc(OC)c(OC)cc2Br)cc1` (stereo not drawn), 0.501 µM (active).
Turning to `Cc1oc(-c2cccc(Cl)c2)[n+]([O-])c1C`, the AC50 result is “inactive”.
The same measure, in the same setting: under `O=C(NCCCN1CCc2ccccc2C1)Nc1ccc(Cl)cc1` stands “inactive”.
As to `CCN(CC)CCNC(=O)c1cc(S(C)(=O)=O)ccc1OC`, the AC50 entry was “inactive”.
Consider `COCCNC(=O)CCn1c(=O)oc2ccccc21`, for which the AC50 entry is “inactive”.
Same read-out and setting: the entry for `CN(C(=O)c1c(O)c2ccccc2n(C)c1=O)c1ccccc1` is “inactive”; for `COc1ccc(-n2c(=O)c(-c3ccccc3)nc3cnc(N4CCOCC4)nc32)cc1` it is “inactive”; for `CCCCN(C)CCCNC(=O)CS(=O)Cc1nc(-c2ccc(OC)c(OC)c2)oc1C` (stereo not drawn) it is 14.1 µM (active).
As for `NC(=O)CCCC1=NS(=O)(=O)c2ccccc2N1`, the AC50 entry is “inactive”.
On to `CN[C@@H](c1ccncc1)[C@@H](NC)c1ccncc1`, for which the AC50 was 5.01 µM (active).
For the molecule `COc1ccc(OC)c(NC(=O)C(CC(=O)O)NCc2ccco2)c1` (stereo not drawn), the AC50 result was “inactive”.
With `CO/N=C(\C(=O)N[C@@H]1C(=O)N2C(C(=O)O)=C(COC(N)=O)CS[C@@H]12)c1ccco1`, the AC50 entry was “inactive”.
For the molecule `Cc1ccc(SCC(=O)Nc2cccc(NC(=O)c3ccco3)c2)cc1`, the AC50 was 22.4 µM (active).
For the molecule `COc1ccc(-c2nn(-c3ccccc3)cc2/C=N/NC(=O)c2ccc3c(c2)OCO3)cc1`, the AC50 is 5.01 µM (active).
For the molecule `COCCNC(=O)COc1ccc(Oc2ccccc2)cc1`, the AC50 entry is “inactive”.
Consider `Cc1cc(=O)[nH]c(-n2[nH]c3c(c2=O)CCCC3)n1`, for which the AC50 result was “inactive”.
Turning to `CO[C@@H]1CC[C@@]2(C)[C@@H](CC[C@@]3(C)[C@H]2CC=C2[C@H]4CC(C)(C)[C@H](O)[C@@H](OC(C)=O)[C@]4(CO)[C@H](O)C[C@]23C)[C@@]1(C)CO` (tested in a mixture with another compound), the activity, negative = inhibition is -10.4% [at 25.6 µM].
Regarding `COc1ccc(CCN(C(=O)C(F)(F)F)C(C(=O)NC2CCCC2)c2cccs2)cc1` (stereo not drawn), the concentration at half-maximal activity (AC50) was 3.55 µM (active).
As to `O=C(Cc1ccccc1)N/N=C/C=C/c1cccc([N+](=O)[O-])c1`, the AC50 result was “inactive”.
Still for that read-out and setting: under `COc1ccc(-n2c(=O)cnc3cnc(OC)nc32)cc1` stands “inactive”.
On to `Cc1c(C=NCCOCc2ccccc2)cnn1C`, for which the AC50 entry was “inactive”.
On the same count and under the same terms, under `CCOC(=O)c1sc2nc(CC(=O)OC)nc(NCc3ccc(F)cc3)c2c1C` stands 4.47 µM (active); under `Cc1cccc(OCC(=O)N/N=C\C=C\c2ccc3c(c2)OCO3)c1C`, 2.24 µM (active).
In the case of `CC(C)CC(=O)N1CCN(Cc2cccc(F)c2)CC1`, the AC50 result was “inactive”.
Turning to `COc1cc2c(cc1OC)C(c1ccc(N)cc1)=NNC(=O)C2`, the AC50 is 12.6 µM (active).
As to `CC(=O)NCCNc1ncnc2ccc(-c3ccccc3C)cc12`, the AC50 is 12.6 µM (active).
As for `O=C(O)c1ccc(SSc2ccc(C(=O)O)cn2)nc1`, the activity, negative = inhibition was -8.92% [at 11.4 µM].
In the case of `O=C(CCCNS(=O)(=O)c1cccc2nsnc12)NCCc1ccccc1`, the AC50 was 7.08 µM (active).
Take `Cc1noc(C)c1-c1cncnc1Nc1ccccc1`: the AC50 was 3.16 µM (active).
Regarding `O=C1c2cccnc2C(=O)N1Cc1ccc(F)cc1`, the AC50 result was “inactive”.
With `CN(Cc1ccco1)c1ncncc1-c1cccc(NS(C)(=O)=O)c1`, the AC50 is 0.794 µM (active).
Still for that read-out and setting: under `CCCCCSc1nnc(C)c(=O)[nH]1` stands “inactive”; under `NC(=O)C[C@H](NC(=O)Cc1ccc(O)cc1O)C(=O)O`, “inactive”.
For the molecule `O=C(NCC1CCCO1)c1cc(-c2ccc(Cl)cc2Cl)on1` (stereo not drawn), the AC50 entry was “inactive”.
In the case of `CCN1C(=O)[C@H]2[C@H]3[C@H](O)[C@H](O)C/C(=N/NC(=O)OCc4ccccc4)[C@H]3CC[C@@H]2C1=O`, the activity, negative = inhibition is -12.4% [at 11.4 µM].
`Cc1noc(N)c1C(=O)Nc1ccc(F)cc1`: the activity, negative = inhibition is 11.9% [at 2.29 µM].
As to `COc1ccc(CNc2ncnc3ccc(-c4ccoc4)cc23)c(OC)c1`, the half-maximal activity concentration (AC50) was 3.16 µM (active).
On the same count and under the same terms, the entry for `O=C(O)[C@H]1CCCN(CCC=C(c2ccccc2)c2ccccc2)C1` is “inactive”.
Consider `CC(C)NC(=O)N1CCCC2(CCN(S(=O)(=O)c3ccccc3)CC2)C1`, for which the AC50 was 7.94 µM (active).
For the molecule `COCCn1c(=O)c(-c2ccccc2)nc2cnc(Nc3cccc(OC)c3)nc21`, the AC50 result is “inactive”.
Same read-out and setting: under `CNC(=O)c1sc(SC)cc1-c1ccc(Cl)cc1` stands “inactive”.
Regarding `C[C@@H]1O[C@H](O[C@@H]2[C@H](C)O[C@H](O[C@@H]3[C@H](C)O[C@H](O[C@H]4CC[C@]5(C)[C@@H](CC[C@@H]6[C@H]5C[C@@H](O)[C@]5(C)[C@@H](C7=CC(=O)OC7)CC[C@]65O)C4)C[C@@H]3O)C[C@@H]2O)C[C@H](O)[C@@H]1O`, the activity, negative = inhibition was 0.67% [at 25.6 µM].
For `COC(=O)N1CCC[C@@]2(CCN(C(=O)Nc3cccc(C#N)c3)C2)C1`, the AC50 entry was “inactive”.
`O=C(NCCO[N+](=O)[O-])c1cccnc1`: the AC50 entry is “inactive”.
Same read-out and setting: the entry for `Oc1cc(O)c2c(c1)O[C@H](c1ccc(O)c(O)c1)[C@H](O)C2` is “inactive”.
On the same count and under the same terms, the figure for `CCc1ccccc1NC(=O)C(C)n1nc([N+](=O)[O-])c(Br)c1C` (stereo not drawn) is 25.1 µM (active); for `O=C(Nc1cccc(F)c1)N1CCCC2(CCN(S(=O)(=O)c3ccccc3)CC2)C1` it is 12.6 µM (active); for `COc1ccc(OC)c2[nH]c(=O)c(CCNC(=O)C3CCCCC3)cc12` it is 8.91 µM (active).
In the case of `COC(=O)c1[nH]c2ccc(Br)cc2c1NC(=O)CN1CCCc2ccccc21`, the activity, negative = inhibition was -23.9% [at 2.29 µM].
Turning to `Cn1c(=O)c2[nH]c(SCc3ccccn3)nc2n(C)c1=S`, the half-maximal activity concentration (AC50) is 3.98 µM (active).
As to `CCn1ncc(C(=O)Nc2cc(C)on2)c1C`, the activity, negative = inhibition is 6.4% [at 2.29 µM].
On to `C=CCn1c(COc2ccccc2)nnc1SCC(=O)N/N=C/c1ccc(C)cc1`, for which the half-maximal activity concentration (AC50) is 3.16 µM (active).
Consider `COc1ccc(CCN2C(=O)C(Oc3ccccc3C)C2c2ccc3c(c2)OCO3)cc1OC` (stereo not drawn), for which the AC50 was 0.501 µM (active).
In the case of `N#Cc1ccc(CN2CC3(CCN(C(=O)c4cc(C(F)(F)F)cc(C(F)(F)F)c4)CC3)C2)cc1`, the AC50 entry was “inactive”.
Still for that read-out and setting: under `COc1ccc(Oc2ncc3nc(-c4cn(C)c5ccccc45)c(=O)n(C4CC4)c3n2)cc1` stands 12.6 µM (active).
Consider `CCCNC(=O)c1c(C)cc(=O)oc1C`, for which the AC50 result was “inactive”.
For the molecule `O=C(CNc1cccc(Cl)c1)c1ccc(Cl)cc1`, the AC50 entry is “inactive”.
Turning to `CN(C)Cc1cc(C(F)(F)F)ccc1C(O)(c1ccccc1)c1ccccc1`, the half-maximal activity concentration (AC50) is 0.794 µM (active).
The same measure, in the same setting: under `Brc1ccc2cccnc2c1` stands “inactive”; under `CC(C)(Oc1ccc([C@@H]2CC2(Cl)Cl)cc1)C(=O)O`, “inactive”; under `CCCCNS(=O)(=O)c1ccc(OC)c(Cl)c1Cl`, 11.2 µM (active).
`O=C(CSc1c[nH]c2ccccc12)N1CCOCC1`: the concentration at half-maximal activity (AC50) is 15.8 µM (active).
On the same count and under the same terms, under `CC(=O)NCCNc1ncncc1-c1ccccc1C(F)(F)F` stands 1 µM (active).
As for `CC(=O)Oc1ccc2ccccc2c1C(NC(=O)Cc1ccccc1)c1ccc(Cl)cc1` (stereo not drawn), the concentration at half-maximal activity (AC50) is 8.91 µM (active).
Regarding `CCCNC(=O)OC[C@@H]1O[C@H](CCO/N=C(\C)CCN2CCCc3nc(C)c(C)cc32)C=C[C@@H]1Oc1ccc(OC)cc1`, the AC50 is 3.98 µM (active).
